Our source for the z-score values is PubChem BioAssay AID488969 (Vanderbilt High Throughput Screening Facility, 2010).

The structures appear in SMILES notation. The full ranking holds about 110,000 compounds; the median of “z-score” is about -0.1, and the highest 2% start at about 2. What follows is part of a selection rich in the highest values, with near analogues and random picks from the rest. The source made the active and inactive calls.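 The calls were made as follows: active = z-score in the third read window above 3 or below -3; inactive = the rest.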

This experiment deals with Metabotropic glutamate receptor 8 (Rattus norvegicus) (UniProt P70579). The experiment can be described thus: mGluR8 Gi/Go-coupled signaling modulation – cell-based, rat, thallium flux, HTS, primary screen (AID 488969). As to conditions: HEK293 rat mGluR8, GIRK (G protein-gated inwardly rectifying potassium channel) thallium flux, FluoZin2; at 10 µM; stronger effect = higher value; submaximal glutamate (EC20) added with thallium.
Chain of Metabotropic glutamate receptor 8 (Rattus norvegicus) (P70579 whole entry, looked up): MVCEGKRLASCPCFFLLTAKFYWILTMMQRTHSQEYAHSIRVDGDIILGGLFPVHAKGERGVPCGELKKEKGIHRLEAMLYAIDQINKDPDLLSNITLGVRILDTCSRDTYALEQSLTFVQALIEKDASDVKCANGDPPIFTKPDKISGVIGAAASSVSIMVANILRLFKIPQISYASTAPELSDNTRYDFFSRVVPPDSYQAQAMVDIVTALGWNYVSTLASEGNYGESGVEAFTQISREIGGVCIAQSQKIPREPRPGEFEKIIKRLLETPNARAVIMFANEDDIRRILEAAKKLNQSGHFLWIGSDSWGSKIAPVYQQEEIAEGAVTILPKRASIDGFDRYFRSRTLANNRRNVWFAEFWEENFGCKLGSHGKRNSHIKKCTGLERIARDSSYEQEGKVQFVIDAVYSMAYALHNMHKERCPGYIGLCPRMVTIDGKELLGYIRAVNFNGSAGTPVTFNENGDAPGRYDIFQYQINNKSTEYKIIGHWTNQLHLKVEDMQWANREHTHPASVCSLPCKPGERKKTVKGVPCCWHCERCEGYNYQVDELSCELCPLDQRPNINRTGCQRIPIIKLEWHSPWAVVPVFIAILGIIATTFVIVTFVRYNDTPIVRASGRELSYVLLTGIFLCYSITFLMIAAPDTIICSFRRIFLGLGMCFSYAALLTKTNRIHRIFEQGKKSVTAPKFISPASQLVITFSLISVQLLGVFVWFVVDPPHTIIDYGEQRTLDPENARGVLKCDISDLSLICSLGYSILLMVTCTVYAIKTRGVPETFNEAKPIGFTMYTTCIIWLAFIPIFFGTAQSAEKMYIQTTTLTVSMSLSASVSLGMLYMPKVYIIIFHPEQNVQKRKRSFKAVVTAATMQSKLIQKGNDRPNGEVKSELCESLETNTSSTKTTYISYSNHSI
Take `CCOC(=O)N1CCC(NC(=O)c2ccc(CS(=O)(=O)c3ccc(OC)cc3)o2)CC1`: the z-score came to -0.141.

Take `CN(C)S(=O)(=O)c1cccc(NC(=S)NN=C(Cc2ccccc2)Cc2ccccc2)c1`: the z-score was 0.673.

`O=C(NCC1(c2ccccc2)CCCC1)c1ccc(Br)o1` registered a z-score of -0.309.

`COCCn1c(SCC(=O)Nc2ccc(N3CCOCC3)cc2)nc2ccccc21`: the z-score came out at -0.228.

For the molecule `CCCCNC(=S)NNC(=O)c1csc(CC)c1`, the z-score is -0.0512.

The molecule `CC1Oc2ccccc2N(CC(=O)NCCc2ccccc2)C1=O` (centres undefined) returned a z-score of 2.08.

Regarding `COC(=O)c1c(NS(=O)(=O)c2ccc(C)cc2)sc2c1CCC(C)C2` (centres undefined), the z-score is 7.28 (active).

In the case of `CCOC(=S)NC(=O)c1sc2ccccc2c1Cl`, the z-score was 11.1 (active).

In turn, `Clc1ccc(C2=Nn3c(nnc3-c3cccs3)SC2)cc1` came in with a z-score of -0.153.

In the case of `O=C(NC(=S)NNC(=O)c1cccs1)c1ccco1`, the z-score was determined as 1.08.

`CCOC12CC(C)(C)CC(C)(CC3=C1C(=O)CC(C)(C)C3)C2` (centres undefined): the z-score amounted to 2.32.

For `CCCNC(=O)Cn1cnc2sc(C(=O)N3CCN(c4ccc(F)cc4)CC3)c(C)c2c1=O`, the z-score was -0.159.

Take `Cc1c(CCOC(=O)CC23CC4CC(CC(C4)C2)C3)sc[n+]1CC(=O)c1ccc(Br)cc1`: the z-score is 0.0917.

For `O=C(OCCN1C(=O)c2cccc3c(N4CCOCC4)ccc(c23)C1=O)c1cccc(Cl)c1`, the z-score turned out to be 2.81.

As for `Cc1ccc(C(=O)NNC(=S)Nc2cccc3ccccc23)s1`, the z-score turned out to be 1.65.

`Cc1cc(=O)[nH]c(SCC(=O)Nc2nc(-c3ccccc3)c(-c3ccccc3)o2)n1`: the z-score is -1.38.

For `CC12CCC(C(=O)N(CC(O)CN3CCCCC3)C1=O)C2(C)C` (centres undefined), the z-score was 0.169.

Turning to `Fc1cccc2sc(Nc3nnc(-c4ccccc4)o3)nc12`, the z-score was 17.1 (active).

Regarding `Cc1nn(CC(=O)Nc2cccc(S(N)(=O)=O)c2)c(C)c1[N+](=O)[O-]`, the z-score is -0.212.

With `O=C(CC1C(=O)N(c2ccccc2)C(=S)N1c1ccccc1)c1ccccc1` (centres undefined), the z-score stood at 0.466.

As to `COc1ccc(C(=O)NCc2cn3ccsc3n2)cc1OC`, the z-score is -0.547.

With `CC(=C/c1ccc(C(C)C)cc1)/C=N/NC(=O)c1ccncc1`, the z-score came out at 2.21.

Regarding `COc1ccc(NC(=O)CSc2nc3ccccc3c(=O)n2CCCN2CCCCC2)c(OC)c1`, the z-score was 3.69 (active).

As to `CCOc1ccc(-c2nc(-c3ccncc3)no2)cc1OCC`, the z-score stood at 2.12.

Consider `S=C(NCc1ccc(Cl)cc1Cl)Nc1ccccc1`, for which the z-score was 3.34 (active).

As to `c1ccc2sc(Nc3nc4cc5c(cc4s3)OCO5)nc2c1`, the z-score is 0.501.

The molecule `O=C(c1cnn2c(C(F)(F)F)cc(-c3ccco3)nc12)N1CCc2ccccc2C1` displayed a z-score of -1.04.

Molecule `O=C(O)CCCC(=O)Nc1ccc(Br)cc1` yielded a z-score of 0.0741.

`O=c1c2ccccc2nc(CSc2ncnc3nc[nH]c23)n1-c1cccc(C(F)(F)F)c1` registered a z-score of -0.256.

On to `CC(C)CCn1c(Oc2ccc(Cl)cc2)nc2c1c(=O)n(C)c(=O)n2C`, for which the z-score was -0.037.

Consider `CCCn1c(SCC(=O)N2N=C3/C(=C/c4ccc(OC)cc4)CCCC3C2c2ccc(OC)cc2)n[nH]c1=O` (centres undefined), for which the z-score was -0.0176.

Consider `CCOC(=O)c1nc2cc3n(c(C)c-2c1C)C(C)C(C)=C3C` (centres undefined), for which the z-score came to -0.0669.

For the molecule `CNC(=O)C1CC(=O)N(c2ccc(C)cc2)C1` (centres undefined), the z-score stood at 0.338.

`Cc1cc(C)c2nc(NC(=O)c3ccc(OCC4CCCO4)cc3)sc2c1` (centres undefined): the z-score was -0.201.

`O=C(COC(=O)c1ccccc1NC(=O)c1ccccc1)c1ccc([N+](=O)[O-])cc1`: the z-score is -0.202.

For the molecule `CCOC(=O)C1=C(C)N=c2s/c(=C/c3ccccc3)c(=O)n2C1c1ccc(OC)c(OC)c1` (centres undefined), the z-score is -0.183.

As to `CCOc1ccc(-c2nnn(CC(=O)NCc3ccco3)n2)cc1OCC`, the z-score was 0.241.

Take `CN(C)/C=N/c1c(C#N)cnn1-c1ncnc2sc(-c3ccccc3)cc12`: the z-score is 0.831.

As for `Cc1nc2ccccc2cc1C(=O)N/N=C/c1ccco1`, the z-score was 0.211.

As for `CCOCC(=O)Nc1nc(-c2ccccc2)c(CC)s1`, the z-score is -0.107.

As to `CCC1CCCCN1C(=S)Nc1ccc(C(C)=O)cc1` (centres undefined), the z-score is -0.196.

As to `C/C(=N\NC(=O)C(NC(=O)c1ccccc1)C(C)C)c1ccccc1` (centres undefined), the z-score was -0.068.

The molecule `Cc1ccc(-c2noc(CCC(=O)NCCN3CCOCC3)n2)cc1` came in with a z-score of -0.472.

Take `O=C(NC(=S)Nc1ccccc1Cl)c1csnn1`: the z-score is 11.5 (active).

For the molecule `CCOC(=O)N1CCN(C(=O)NC23CC4CC(CC(C4)C2)C3)CC1`, the z-score is -0.174.

`O=C(Nc1nc2ccc(F)cc2s1)C1CCCO1` (centres undefined): the z-score is 0.535.

For the molecule `CCOc1ccc(/C=C/C(=O)NCCc2ccc(OC)c(OC)c2)cc1`, the z-score was -0.114.

With `CCOC(=O)c1c(-c2ccccc2)csc1NC(=O)CCN1C(=O)c2ccccc2C1=O`, the z-score amounted to -0.51.

For `O=C(NCc1ccc(-c2nc3ccccc3s2)cc1)c1ccc(Br)o1`, the z-score was -0.21.

Consider `COc1cc(C)c(NC(=S)Nc2ccc(Cl)c(Cl)c2)cc1OC`, for which the z-score is 0.396.

Regarding `CC(C)CC(NC(=O)c1ccc(Cl)cc1)C(=O)O` (centres undefined), the z-score came to -0.0425.

Regarding `CCc1ccc(OCCOCC(O)CNC(C)CC)cc1` (centres undefined), the z-score was 0.0842.

On to `COc1ccc(OC)c(NC(=O)C2CC(=O)n3ncnc3N2)c1` (centres undefined), for which the z-score is -0.244.

Regarding `COC(=O)c1cc2oc(C)cc2n1CC(=O)Nc1cc(C)cc(C)c1`, the z-score was -0.162.

Regarding `COc1ccc(C(=O)Oc2ccc(/C=N/NC(=O)Cc3ccc([N+](=O)[O-])cc3)cc2)cc1`, the z-score was 0.194.

With `CC(C)COC(=O)c1cc(=O)[nH]c2ccccc12`, the z-score is 1.23.

As to `CC(CCc1ccccc1)NC(=O)COC(=O)C1=COCCO1` (centres undefined), the z-score is 0.664.

For the molecule `CCC(C)n1c(SCC(=O)Nc2cc(C)on2)nc2ccccc2c1=O` (centres undefined), the z-score is 0.0932.

`CN1CC2=Cc3ccccc3OC23Oc2ccccc2C=C3C1` returned a z-score of 2.01.

The molecule `O=C(CSc1nc2ccccc2c(=O)n1Cc1ccco1)NCc1ccco1` displayed a z-score of -0.352.

On to `CCc1nc2cc([N+](=O)[O-])c([N+](=O)[O-])cc2[nH]1`, for which the z-score was -0.0776.

Take `O=C(CCc1ccccc1)NC(=S)Nc1cccc(Br)c1`: the z-score was 0.0148.

As for `CCCC(=O)Nc1ccc(NC(=O)C23CC4CC(CC(C4)C2)C3)cn1`, the z-score was 5.76 (active).

Consider `C/C(=N\Nc1cc(-c2ccccc2)nc(-c2ccc(Br)cc2)n1)c1cccc(N)c1`, for which the z-score was -0.0597.

As for `O=C(N/N=C/c1ccncc1)c1cc(Br)ccc1OCc1ccccc1`, the z-score was 0.109.

Molecule `CCN(CC)S(=O)(=O)c1cccc(C(=O)NC(C(=O)NC2=NCCS2)C(C)C)c1` (centres undefined) showed a z-score of 0.126.

For the molecule `O=C(Nc1nnc(-c2ccccc2)o1)c1cccc(N2C(=O)CCC2=O)c1`, the z-score was -0.326.

On to `CCCN=CC1=C(O)CC(c2ccccc2)CC1=O` (centres undefined), for which the z-score was -0.493.

Consider `CC(=O)Nc1ccc(S(=O)(=O)Nc2nc3ccccc3nc2Nc2ccc(S(N)(=O)=O)cc2)cc1`, for which the z-score is -0.462.

`O=C(CSc1nc2c(sc3ccccc32)c(=O)n1Cc1ccccc1)NCC1CCCO1` (centres undefined) returned a z-score of 0.199.

For the molecule `CC1=C(n2nnc3ccccc32)C(c2ccccc2)C(C#N)=C(N)O1` (centres undefined), the z-score was 3.38 (active).

On to `Cc1cc(Cl)ccc1OC(C)C(=O)Nc1ccc([N+](=O)[O-])cn1` (centres undefined), for which the z-score was 2.07.

Turning to `Cc1cccc(NC(=O)NC(C)CCc2ccccc2)c1` (centres undefined), the z-score was 4.17 (active).

Regarding `COc1cccc(/C=C/C(=O)Oc2ccc(C(=O)c3ccc(F)cc3)cc2)c1`, the z-score is -2.23.

`CSc1cc(C)n(-c2ccccc2)c(=S)c1C(C)=O`: the z-score was found to be -0.0675.

As for `COC(=O)C1C2C=CC3(CN(C4CCCC4)C(=O)C13)O2` (centres undefined), the z-score was -1.65.

As to `Cc1ccc(S(=O)(=O)N2CCOCC2)cc1NC(=O)COC(=O)CSc1ccc(Br)cc1C`, the z-score is -0.132.

Regarding `Cc1cc(C(=O)NNC(=S)NCC(C)C)cs1`, the z-score is 0.377.

Regarding `O=C(Nc1ccccn1)C12CC3CC(C1)CC(C(=O)Nc1ccccn1)(C3)C2`, the z-score is 0.332.

`Cc1ccc(Cn2nnc3c(=O)[nH]c(C4CCN(S(=O)(=O)c5cc(C)ccc5C)CC4)nc32)cc1`: the z-score was 0.616.

As for `Cc1cc(NC(=O)CSc2nc3sc4c(c3c(=O)n2C)CCCC4)no1`, the z-score is 0.943.

In turn, `CCn1ncc(/C=C/C(=O)Nc2c(C)nn(CC)c2C)c1C` displayed a z-score of -0.306.

On to `CCc1nnc2sc(-c3cc(-c4ccccc4)nc4ccccc34)nn12`, for which the z-score is -0.507.

As for `CC(=O)SC(C)CC(=O)NCc1ccccc1` (centres undefined), the z-score is -0.123.

`COc1cc(CN2CCN(c3cccc(Cl)c3)CC2)cc(OC)c1OC` displayed a z-score of -0.348.

In turn, `CC(C)n1c2ccccc2c2cc([N+](=O)[O-])ccc21` showed a z-score of -0.11.

On to `CC(C)(C)c1ccccc1OCCN1CCCC1`, for which the z-score is -0.516.

For `Cc1ccccc1C(=O)NNC(=O)CCC(=O)Nc1cccc(Cl)c1C`, the z-score was -0.34.

As to `COc1ccccc1CNC(=O)/C=C/c1cc2c(cc1Br)OCO2`, the z-score is -0.0108.

Regarding `Cc1cc(Cl)ccc1NC(=S)NCc1ccccc1Cl`, the z-score was 0.000558.

`CN(Cc1ccccc1)C(=O)CN(C1CCCCC1)S(C)(=O)=O`: the z-score is 0.423.

The molecule `CCOc1ccc(NC(=S)N/N=C(\C)Cc2ccc(OC)cc2)cc1` yielded a z-score of 1.35.

Regarding `CC(C)Oc1ccc(/C(O)=C2/C(=O)C(=O)N(CCCn3ccnc3)C2c2cccnc2)cc1` (centres undefined), the z-score was -0.0218.

Take `Cc1sc2nc(C)n(/N=C/c3ccc(O)cc3)c(=O)c2c1C`: the z-score came to -0.305.

Regarding `CCOc1ccccc1N1CCN(C(=O)C(F)(F)F)CC1`, the z-score is -0.337.

Turning to `COc1ccc(C2C(C(N)=O)=C(C)Nc3nc(-c4ccccc4)nn32)cc1OC` (centres undefined), the z-score was 0.875.

The molecule `Cc1ccc(S(=O)(=O)NCCCCCC(=O)N(C)C)cc1` showed a z-score of 2.19.

`O=C(CSc1nc(-c2ccco2)cc(C(F)(F)F)n1)NCCc1ccccc1` registered a z-score of 0.104.

Molecule `CC(=O)Nc1ccc(Oc2cc(C#N)c(C#N)cc2N2CCOCC2)cc1` had a z-score of 0.123.

Consider `O=C(Nc1nnc(-c2ccc(Cl)cc2)o1)C1=COCCO1`, for which the z-score was found to be 2.01.

Molecule `COC(=O)c1ccc(C(C(=O)NCc2ccccc2)N(Cc2cccs2)C(=O)c2cnccn2)cc1` (centres undefined) had a z-score of -0.245.

`CC(Nc1nc(N2CCCCC2)nc2ccccc12)c1ccccc1` (centres undefined): the z-score was determined as -2.21.

In the case of `CSc1nc2nccc(-c3ccc(-c4ccccc4)cc3)n2n1`, the z-score was -0.5.

Take `CCOC(=O)CSc1cccc2cccnc12`: the z-score is 4.08 (active).

`CC(C)(C)Cc1nc(-c2ccc(Cl)cc2)no1` yielded a z-score of 0.892.

With `Cn1c(=NCC(O)COc2ccccc2)sc2ccccc21` (centres undefined), the z-score came out at 2.27.

For the molecule `COc1ccc(C(OC(=O)c2cccs2)C(=O)NCC2CCCO2)cc1` (centres undefined), the z-score is 8.22 (active).

For the molecule `CCCCNC(=S)N=Nc1c(O)n(Cc2ccccc2)c2ccccc12`, the z-score was 3.24 (active).

As to `O=C(Nc1ccccc1)Nc1ccccn1`, the z-score is 0.139.

As to `CCOC1CC(C)(C)NC(=S)N1` (centres undefined), the z-score was -0.234.

Regarding `CCn1c(SCC(=O)OC)nc2sc3c(c2c1=O)CCC3`, the z-score is -0.399.

Turning to `CC(=O)NNc1nc(-c2ccc(NC(C)=O)cc2)cs1`, the z-score was -0.0151.

Turning to `Cn1c(SCc2nnc(-c3ccc(F)cc3)o2)nnc1C1COc2ccccc2O1` (centres undefined), the z-score was -0.382.

For `COCCN(C(=O)Nc1ccccc1)c1ccccc1`, the z-score is -0.157.
